This passage reports Percent Effect results from ChEMBL document CHEMBL3988442, “University of Dundee, Small-Polar-MMV Screening Library” (2021).

For part of these data: Measured potencies and affinities stand elsewhere.

Parameters in all cases: scale not given: direction of the effect not stated beside the values
The target in assay [1] is Protein translocase subunit SecA (Escherichia coli (strain K12)) (UniProt P10408). Put plainly: Assay to Identify E. coli SecA ATPase Inhibitors. Format: functional. As to conditions: 30 µM.
For assay [2], the target named is T1, Ubiquitin-activating enzyme e1, putative (Leishmania donovani (strain BPK282A1)) (UniProt E9BSI1).
T1 sequence (whole entry): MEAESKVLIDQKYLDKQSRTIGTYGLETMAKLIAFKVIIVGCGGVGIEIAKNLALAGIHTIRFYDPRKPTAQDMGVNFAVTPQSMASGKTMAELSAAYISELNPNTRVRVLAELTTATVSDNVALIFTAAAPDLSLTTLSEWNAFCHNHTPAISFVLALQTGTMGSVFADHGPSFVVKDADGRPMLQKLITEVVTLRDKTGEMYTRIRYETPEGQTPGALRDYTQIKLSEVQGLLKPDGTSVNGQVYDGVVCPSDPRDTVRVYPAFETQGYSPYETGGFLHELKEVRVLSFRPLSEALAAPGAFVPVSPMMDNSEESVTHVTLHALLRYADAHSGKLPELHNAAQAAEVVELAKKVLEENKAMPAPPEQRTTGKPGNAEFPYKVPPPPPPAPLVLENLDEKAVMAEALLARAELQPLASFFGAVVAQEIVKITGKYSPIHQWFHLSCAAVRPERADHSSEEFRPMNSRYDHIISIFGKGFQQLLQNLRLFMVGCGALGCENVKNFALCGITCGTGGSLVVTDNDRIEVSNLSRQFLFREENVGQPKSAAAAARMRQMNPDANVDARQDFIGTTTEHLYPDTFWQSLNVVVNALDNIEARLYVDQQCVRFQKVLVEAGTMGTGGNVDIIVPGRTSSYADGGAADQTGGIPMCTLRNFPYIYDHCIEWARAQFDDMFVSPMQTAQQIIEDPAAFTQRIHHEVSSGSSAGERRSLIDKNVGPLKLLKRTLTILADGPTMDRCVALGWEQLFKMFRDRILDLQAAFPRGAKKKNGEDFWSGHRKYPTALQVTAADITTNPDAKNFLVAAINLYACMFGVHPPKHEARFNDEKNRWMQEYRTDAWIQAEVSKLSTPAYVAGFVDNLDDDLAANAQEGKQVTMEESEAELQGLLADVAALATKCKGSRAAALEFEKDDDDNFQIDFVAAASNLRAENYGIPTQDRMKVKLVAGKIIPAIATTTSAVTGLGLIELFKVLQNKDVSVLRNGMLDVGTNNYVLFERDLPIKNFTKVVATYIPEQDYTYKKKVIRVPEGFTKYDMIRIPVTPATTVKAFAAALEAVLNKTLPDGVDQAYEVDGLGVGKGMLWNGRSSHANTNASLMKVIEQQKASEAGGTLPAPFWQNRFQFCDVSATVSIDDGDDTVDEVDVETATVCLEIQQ
Put plainly: Leishmania donovani Ubiquitin Activating Enzyme (LdE1). The assay is classed as functional. As to conditions: 30 µM.

The target in assay [3] is AMP-activated protein kinase, AMPK (Homo sapiens) (UniProt P54646+O43741+P54619+Q9UGJ0+Q9Y478+Q13131+Q9UGI9). Description: AMP-dependent Kinase enzyme assay. An in vitro enzyme assay that detects ADP turnover that is directly proportional to AMPK activity. This uses naive AMPK that is activated during the assay with MK-8722. Format: functional. The note with it: 30 µM.

In assay [4] the target is Sialic acid-binding Ig-like lectin 9 (Homo sapiens) (UniProt Q9Y336). Put plainly: Hs-Siglec9 ALPHAscreen SOP 20170721. The note with it: 10 µM. (Alpha assays give light when donor and acceptor beads are brought close together.)
The test system of another assay is Trypanosoma cruzi. Description: Trypanosoma cruzi phosphomannomutase and mannose-1-phosphate guanylyltransferase assay. Format: functional. The note with it: 10 µM.
The target in assay [5] is T2, Arginase-2, mitochondrial (Homo sapiens) (UniProt P78540).
T2 sequence (whole entry): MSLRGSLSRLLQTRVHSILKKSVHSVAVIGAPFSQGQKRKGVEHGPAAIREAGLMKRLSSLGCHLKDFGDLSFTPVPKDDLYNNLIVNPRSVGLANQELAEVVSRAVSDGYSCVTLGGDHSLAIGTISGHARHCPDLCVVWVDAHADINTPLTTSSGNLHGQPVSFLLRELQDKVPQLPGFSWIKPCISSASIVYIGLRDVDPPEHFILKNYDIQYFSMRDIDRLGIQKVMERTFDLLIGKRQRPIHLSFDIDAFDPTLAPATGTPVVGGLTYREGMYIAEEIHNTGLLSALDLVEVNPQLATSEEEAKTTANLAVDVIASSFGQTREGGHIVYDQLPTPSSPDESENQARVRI
Put plainly: in vitro enzyme assay to detect the production of urea directly proportional to the activity of Arginase II. Note: in the data most compounds retested in dose-response had high values. The assay is classed as functional. The note with it: 33.3 µM.

Assay [6] deals with T3, Proteasome subunit beta (Trypanosoma cruzi) (UniProt O96673).
T3 sequence (whole entry): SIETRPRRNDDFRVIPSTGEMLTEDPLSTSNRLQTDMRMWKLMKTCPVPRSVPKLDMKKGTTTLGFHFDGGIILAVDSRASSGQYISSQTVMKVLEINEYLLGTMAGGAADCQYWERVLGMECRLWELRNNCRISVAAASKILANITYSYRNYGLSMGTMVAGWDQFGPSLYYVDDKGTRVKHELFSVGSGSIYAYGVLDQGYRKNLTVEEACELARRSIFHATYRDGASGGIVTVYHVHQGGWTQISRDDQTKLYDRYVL
Put plainly: Trypanosoma cruzi proteasome chymotrypsin-like activity (TcProtChymo) assay. Note: in the data most compounds retested in dose-response had high values. Format: functional. As to conditions: 9.37 µM.

The species entered for another assay is Homo sapiens. Put plainly: To identify inhibition of the IFN signalling (Jak-Stat) pathway via expression of an eGFP reporter gene under the control of an IFN-stimulated response element (ISRE) containing MxA promoter. The note with it: 30 µM. Format: functional. In general terms: A reporter such as luciferase makes a cellular process visible.
Assay [7] deals with T4, Tyrosyl-tRNA synthetase, putative (Trypanosoma cruzi (strain CL Brener)) (UniProt Q4DSP6).
T4 sequence (whole entry): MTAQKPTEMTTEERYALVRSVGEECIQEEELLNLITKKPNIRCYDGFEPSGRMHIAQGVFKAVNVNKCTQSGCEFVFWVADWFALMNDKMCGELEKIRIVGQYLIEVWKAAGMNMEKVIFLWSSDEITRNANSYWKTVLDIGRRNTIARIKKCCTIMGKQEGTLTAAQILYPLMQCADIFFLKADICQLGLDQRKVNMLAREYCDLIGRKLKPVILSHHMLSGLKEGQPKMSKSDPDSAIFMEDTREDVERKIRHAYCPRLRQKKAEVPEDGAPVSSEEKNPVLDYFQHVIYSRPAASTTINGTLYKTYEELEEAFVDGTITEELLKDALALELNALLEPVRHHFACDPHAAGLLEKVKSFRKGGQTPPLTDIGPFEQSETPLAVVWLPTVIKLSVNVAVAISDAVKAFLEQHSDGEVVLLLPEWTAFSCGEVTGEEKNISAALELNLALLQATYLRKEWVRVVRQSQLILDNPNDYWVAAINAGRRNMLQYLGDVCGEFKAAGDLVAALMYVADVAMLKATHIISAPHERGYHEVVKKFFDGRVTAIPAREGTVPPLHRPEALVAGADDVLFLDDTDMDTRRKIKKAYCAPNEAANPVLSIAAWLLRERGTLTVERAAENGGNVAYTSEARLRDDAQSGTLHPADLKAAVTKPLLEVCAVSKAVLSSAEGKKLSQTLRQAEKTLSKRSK
Description: Trypanosoma cruzi tyrosyl tRNA synthetase (TcYRS) _High Tyrosine SOP. Note: in the data most compounds retested in dose-response had high values. Format: functional. The note with it: 30 µM.

Assay [8] concerns the target T4, Tyrosyl-tRNA synthetase, putative (Trypanosoma cruzi (strain CL Brener)). Put plainly: Trypanosoma cruzi tyrosyl tRNA synthetase (TcYRS) SOP. Format: functional. The note with it: 30 µM.
Assay [9] has as its target Chromo domain-containing protein 1 (Saccharomyces cerevisiae (strain ATCC 204508 / S288c) (Baker's yeast)) (UniProt P32657). Put plainly: ScCHD-1 Enzyme Inhibition Assay. Note: in the data most compounds retested in dose-response had high values. Format: functional. As to conditions: 30 µM.

Sialic acid-binding Ig-like lectin 9 (Homo sapiens), sequence (Q9Y336 whole entry): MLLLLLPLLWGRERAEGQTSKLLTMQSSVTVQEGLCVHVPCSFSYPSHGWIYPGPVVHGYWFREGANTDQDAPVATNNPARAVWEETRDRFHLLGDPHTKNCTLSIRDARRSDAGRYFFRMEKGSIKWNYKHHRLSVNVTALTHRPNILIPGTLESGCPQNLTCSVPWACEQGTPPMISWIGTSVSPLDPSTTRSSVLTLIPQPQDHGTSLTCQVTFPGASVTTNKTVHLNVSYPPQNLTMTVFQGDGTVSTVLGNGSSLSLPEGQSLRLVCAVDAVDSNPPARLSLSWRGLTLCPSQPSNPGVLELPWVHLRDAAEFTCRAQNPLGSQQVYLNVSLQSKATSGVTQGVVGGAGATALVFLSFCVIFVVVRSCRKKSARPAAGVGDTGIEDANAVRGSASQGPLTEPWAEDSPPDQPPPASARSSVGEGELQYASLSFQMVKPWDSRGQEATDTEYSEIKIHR
Protein translocase subunit SecA (Escherichia coli (strain K12)), sequence (P10408 whole entry): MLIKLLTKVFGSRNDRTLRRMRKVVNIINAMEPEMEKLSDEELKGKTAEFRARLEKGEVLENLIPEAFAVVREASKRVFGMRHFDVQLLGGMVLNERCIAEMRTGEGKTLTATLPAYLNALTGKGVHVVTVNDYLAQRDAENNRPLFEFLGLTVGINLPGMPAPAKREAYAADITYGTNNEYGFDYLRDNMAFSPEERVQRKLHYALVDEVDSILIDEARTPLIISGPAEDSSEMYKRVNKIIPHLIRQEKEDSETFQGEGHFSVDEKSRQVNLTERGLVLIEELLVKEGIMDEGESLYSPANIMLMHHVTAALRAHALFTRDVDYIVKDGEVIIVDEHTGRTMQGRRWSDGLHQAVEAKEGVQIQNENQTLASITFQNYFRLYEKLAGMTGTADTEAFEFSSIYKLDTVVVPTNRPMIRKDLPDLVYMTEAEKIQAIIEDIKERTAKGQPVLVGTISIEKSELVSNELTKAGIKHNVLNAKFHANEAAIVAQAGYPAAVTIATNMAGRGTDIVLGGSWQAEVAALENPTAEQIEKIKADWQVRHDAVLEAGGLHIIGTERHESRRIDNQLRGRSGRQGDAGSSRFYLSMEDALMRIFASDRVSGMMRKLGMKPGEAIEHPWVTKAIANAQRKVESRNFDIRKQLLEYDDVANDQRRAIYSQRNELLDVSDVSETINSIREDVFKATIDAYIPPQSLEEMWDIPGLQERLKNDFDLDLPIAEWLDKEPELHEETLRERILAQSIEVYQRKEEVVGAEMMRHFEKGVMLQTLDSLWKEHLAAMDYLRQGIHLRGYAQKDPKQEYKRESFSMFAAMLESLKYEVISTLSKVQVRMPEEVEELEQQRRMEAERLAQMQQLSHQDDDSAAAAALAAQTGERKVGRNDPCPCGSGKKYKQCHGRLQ
Chromo domain-containing protein 1 (Saccharomyces cerevisiae (strain ATCC 204508 / S288c) (Baker's yeast)), sequence (P32657 whole entry, the tested form may be a part): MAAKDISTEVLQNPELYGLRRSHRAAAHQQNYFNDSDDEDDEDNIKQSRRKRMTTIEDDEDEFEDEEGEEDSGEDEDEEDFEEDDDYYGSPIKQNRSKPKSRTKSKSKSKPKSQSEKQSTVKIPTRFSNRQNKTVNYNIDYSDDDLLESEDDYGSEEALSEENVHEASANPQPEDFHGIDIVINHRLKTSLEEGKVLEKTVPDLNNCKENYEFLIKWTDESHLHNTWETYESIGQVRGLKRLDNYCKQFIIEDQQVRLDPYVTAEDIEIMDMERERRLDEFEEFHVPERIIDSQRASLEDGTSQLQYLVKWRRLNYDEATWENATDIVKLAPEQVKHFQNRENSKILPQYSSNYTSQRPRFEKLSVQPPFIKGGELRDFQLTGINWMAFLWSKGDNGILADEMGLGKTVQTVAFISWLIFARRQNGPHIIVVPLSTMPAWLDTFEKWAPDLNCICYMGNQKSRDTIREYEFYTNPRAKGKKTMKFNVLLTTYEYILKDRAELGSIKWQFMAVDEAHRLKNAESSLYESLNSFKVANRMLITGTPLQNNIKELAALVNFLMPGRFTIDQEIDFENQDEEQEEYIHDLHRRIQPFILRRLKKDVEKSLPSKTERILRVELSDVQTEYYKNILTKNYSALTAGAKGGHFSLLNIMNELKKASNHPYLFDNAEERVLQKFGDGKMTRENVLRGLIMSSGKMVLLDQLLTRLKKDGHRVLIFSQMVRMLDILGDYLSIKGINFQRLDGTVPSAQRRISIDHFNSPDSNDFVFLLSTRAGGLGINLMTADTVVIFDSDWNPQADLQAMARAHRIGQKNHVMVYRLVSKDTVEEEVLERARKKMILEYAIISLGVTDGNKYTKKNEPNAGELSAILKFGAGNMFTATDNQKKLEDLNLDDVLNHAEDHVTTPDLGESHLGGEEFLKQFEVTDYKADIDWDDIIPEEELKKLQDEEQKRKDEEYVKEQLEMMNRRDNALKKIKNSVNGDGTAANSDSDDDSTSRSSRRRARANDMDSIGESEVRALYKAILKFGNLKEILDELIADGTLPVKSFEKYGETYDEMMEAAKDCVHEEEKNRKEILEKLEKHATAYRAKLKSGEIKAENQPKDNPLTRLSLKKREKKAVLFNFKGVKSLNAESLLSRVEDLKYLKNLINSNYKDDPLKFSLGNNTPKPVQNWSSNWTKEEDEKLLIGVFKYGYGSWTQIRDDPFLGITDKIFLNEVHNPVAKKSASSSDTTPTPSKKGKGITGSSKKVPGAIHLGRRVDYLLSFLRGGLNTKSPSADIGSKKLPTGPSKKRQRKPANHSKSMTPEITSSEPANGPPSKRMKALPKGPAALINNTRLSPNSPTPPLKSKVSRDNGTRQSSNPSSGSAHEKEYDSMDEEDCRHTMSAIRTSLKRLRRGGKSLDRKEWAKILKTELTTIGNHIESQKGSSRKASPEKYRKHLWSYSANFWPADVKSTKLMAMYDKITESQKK

For the compound `O=C(NC1CC1)[C@H]1C[C@@H]2CCN(CCc3ccccc3)C[C@H]2O1`, the Percent Effect was 2.18% in assay [1]; 10.7% in assay [2]; 9.4% in assay [3]; -8.83% in assay [4]; -7.28% with Trypanosoma cruzi; 2.56% in assay [5]. For the same compound, the Percent Effect was 4.85% in assay [6]; 4.51% in the assay filed under Homo sapiens; 1.06% in assay [7]; 11.5% in [8]; -2.58% in assay [9].

Regarding `CN(c1ccc(C(=O)NCCCN2CCOCC2)c(Cl)c1)S(C)(=O)=O`, the Percent Effect is -5.85% in [1]; 5.2% in assay [2]; -0.453% in [3]; 13.2% in assay [4]; 4.23% in the assay with Trypanosoma cruzi; -13.8% in assay [5]. Further, the Percent Effect in [6] was 7.16%; in the assay listed under Homo sapiens, -1.2%; in assay [7], 5.38%; in assay [8] it was 11.1%; in assay [9] it was -6.36%.

Take `Cc1cc(NC(=O)NCCc2ccsc2)n(C)n1`: the Percent Effect in assay [1] is -0.993%; in assay [2], 15.3%; in [3] it was -5.89%; in assay [4] it was 15.8%; with Trypanosoma cruzi, 0.291%; in assay [5], -0.883%. In addition, the Percent Effect in [6] was 20.7%; in the assay listed under Homo sapiens, -9.26%; in assay [7] it was 1.05%; in [8], 10.3%; in [9] it was 85%.

Regarding `Cn1cnc2c1C(COCC1CCOCC1)CN(C(=O)c1ccoc1)C2` (centres undefined), the Percent Effect in [1] is 1.37%; in assay [2], 18.7%; in assay [3], 4.82%; in [4], -8.07%; with Trypanosoma cruzi, 1.38%; in assay [5] it was -1.63%. The Percent Effect in assay [6] was 14.5%; in the assay listed under Homo sapiens, -17.8%; in assay [7] it was 1.06%; in assay [8] it was 6.41%; in [9], -5.31%.

In the case of `CN(CCC(F)(F)F)C(=O)[C@H]1CSCN1C(=O)OC(C)(C)C`, the Percent Effect in [1] was -4.76%; in assay [2], 0%; in [3], 3.13%; in [4], 1.23%; in the assay on Trypanosoma cruzi, 8.03%; in assay [5] it was 0%. The Percent Effect in [6] is 1.77%; in the assay filed under Homo sapiens, -11.9%; in [7], 1.07%; in assay [8], 2.5%; in [9], -1.07%.

As for `O=C1CCCCN1Cc1cccc(NC(=O)N2CCSCC2)c1`, the Percent Effect was -4.11% in assay [1]; 9.72% in assay [2]; -6.98% in assay [3]; 26% in assay [4]; 2.43% with Trypanosoma cruzi; 8.83% in assay [5]. Moreover, the Percent Effect in assay [6] is 12.1%; in the assay filed under Homo sapiens, 8.32%; in assay [7], 6.32%; in [8] it was 12.8%; in assay [9], -6.96%.

`COCC(=O)N1Cc2cnc(Cc3ccc(OC)cc3)nc2C1`: the Percent Effect in assay [1] is -5.39%; in assay [2], 5.48%; in [3] it was -2.68%; in assay [4], -3.21%; in the assay on Trypanosoma cruzi, 0.392%; in [5], 3.64%. Moreover, the Percent Effect is 10.3% in [6]; 1.33% in the assay listed under Homo sapiens; 8.6% in assay [7]; 15% in assay [8]; -4.76% in assay [9].

With `O=C(NCc1ccoc1)Nc1ccc(CN2CCOC2=O)cc1`, the Percent Effect in assay [1] was -4.58%; in assay [2] it was 1.39%; in assay [3] it was 6.74%; in assay [4], -4.22%; with Trypanosoma cruzi, -6.12%; in assay [5], 0%. In addition, the Percent Effect in assay [6] was 15.1%; in the assay filed under Homo sapiens, 24.8%; in assay [7] it was 0%; in assay [8], -5.13%; in [9] it was -2.04%.

`COCCNC(=O)[C@H]1CN(c2nnc(C)s2)C[C@H]2OCC[C@@H]12`: the Percent Effect in assay [1] is -2.67%; in [2], 0%; in assay [3], 13.1%; in assay [4], 0.154%; with Trypanosoma cruzi, -0.394%; in [5], -0.233%. In addition, the Percent Effect in assay [6] amounted to 3.79%; in the assay filed under Homo sapiens it was 6.49%; in [7], 1.06%; in [8], 1.28%; in assay [9], 2.36%.
